Calls of active or inactive are those of the source. Rule for the calls: active = hit-call score of the fitted dose curve at least 0.9, where 1 is the maximum; inactive = score below 0.9.
Legend:
[1] = ATG_E_Box_CIS: Attagene CIS-FACTORIAL HepG2 Assay for human Enhancer Box (E-box) (AID 2282936); conditions: HepG2 E-box cis-reporter transcription, actives raise or lower the signal
Outline: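 Cells: HepG2 (human liver), transient MRTU transfection. Exposure 24 h. RNA → oligo(dT) RT → PCR → 6-FAM label → HpaI → CE. Activity fitted both directions relative to DMSO.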

[2] = ATG_M_61_CIS: Attagene CIS-FACTORIAL HepG2 Assay for M61 Transcription Factor (Internal Marker) (AID 2282937); conditions: HepG2 Attagene CIS-FACTORIAL M61 internal marker reporter; actives raise or lower the signal
Outline: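 HepG2 cells transiently transfected with multiplexed cis-promoter reporter units reporting endogenous transcription factor activity, measured 24 h after dosing. Reporter mRNA quantified by RT-PCR and capillary electrophoresis; bidirectional fit against DMSO baseline.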

[3] = ATG_EGR_CIS: Attagene CIS-FACTORIAL HepG2 Assay for human Early Growth Response 1 (EGR1) (AID 2282938); conditions: HepG2 Attagene CIS-FACTORIAL EGR reporter mRNA; actives raise or lower the signal
Outline: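 HepG2 cells transiently transfected with cis-element-driven multiplexed reporter units, dosed for 24 h. EGR1-element reporter mRNA quantified by RT-PCR, 6-FAM labelling, HpaI digestion and capillary electrophoresis; bidirectional fit versus DMSO.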

[4] = ATG_M_19_CIS: Attagene CIS-FACTORIAL HepG2 Assay for M19 Transcription Factor (Internal Marker) (AID 2282939); conditions: HepG2 Attagene CIS-FACTORIAL M19 internal marker reporter; actives raise or lower the signal
Outline: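 Signals come from fluorescence of labelled reporter-specific PCR fragments resolved by capillary electrophoresis, following 24 h treatment of HepG2 cells transfected with cis-promoter reporter units; activity was fitted in both directions relative to DMSO.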

[5] = ATG_ERE_CIS: Attagene CIS-FACTORIAL HepG2 Assay for Estrogen Response Element (ERE) (AID 2282940); conditions: HepG2 ERE cis-reporter, Attagene RNA transcript; actives raise or lower the signal
Outline: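 Fluorescence of capillary-separated, FAM-labelled reporter cDNA fragments indicates reporter mRNA levels in HepG2 cells exposed to chemicals for 24 h. Transient transfection with cis-regulated units; data fitted in both directions against DMSO.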

[6] = ATG_Ets_CIS: Attagene CIS-FACTORIAL HepG2 Assay for human Erythroblast Transformation Specific (ETS) (AID 2282941); conditions: HepG2 ETS cis-reporter transcription, actives raise or lower the signal
Outline: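 Steps: transfect HepG2 with multiple reporter units; treat compound 24 h; isolate RNA, DNase-treat, reverse-transcribe; PCR-amplify, label with 6-FAM, digest with HpaI; separate by capillary electrophoresis. Activity fitted both directions versus DMSO.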

[7] = biological target: Hepatocyte nuclear factor 3-beta (Homo sapiens) (UniProt Q9Y261); test: ATG_FoxA2_CIS: Attagene CIS-FACTORIAL HepG2 Assay for human Forkhead box A2 (FOXA2) (AID 2282942); conditions: HepG2 cis-reporter transcription factor activity, 24 h; actives raise or lower the signal
Outline: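 HepG2 transiently transfected with a multiplexed cis-promoter reporter library read endogenous FOXA2 activity. After 24 h compound exposure, reporter mRNA was quantified by RT-PCR, HpaI digestion and capillary electrophoresis. Bidirectional fit against DMSO.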

[8] = ATG_FoxO_CIS: Attagene CIS-FACTORIAL HepG2 Assay for human Forkhead box O (FoxO) (AID 2282943); conditions: HepG2 Attagene cis-reporter, FoxO element, mRNA; actives raise or lower the signal
Outline: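 HepG2, transient MRTU transfection (cis element, endogenous TFs). Dose 24 h. TriZol RNA → oligo(dT) RT → PCR → 6-FAM primer extension → HpaI cut → CE. Gain/loss vs DMSO.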

[9] = ATG_GATA_CIS: Attagene CIS-FACTORIAL HepG2 Assay for human GATA Binding Protein (AID 2282944); conditions: HepG2 GATA cis-element reporter, Attagene multiplex mRNA; actives raise or lower the signal
Outline: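 After transfecting HepG2 cells with multiple cis-regulated reporter units, chemicals are dosed for 24 h; isolated RNA undergoes RT-PCR and fluorescent labeling before capillary electrophoresis, with activity expressed against DMSO.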

[10] = ATG_GLI_CIS: Attagene CIS-FACTORIAL HepG2 Assay for human Zinc Finger Protein GLI1 (AID 2282945); conditions: HepG2, Attagene cis-factorial reporter mRNA, GLI element; actives raise or lower the signal
Outline: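 Bidirectional curve fits relative to DMSO, using reporter mRNA levels from RT-PCR plus capillary electrophoresis. Cells were HepG2 transiently carrying cis-regulated reporter constructs, harvested 24 h after dosing.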

Measured: AC50

Hepatocyte nuclear factor 3-beta (Homo sapiens), sequence (Q9Y261 whole entry, looked up): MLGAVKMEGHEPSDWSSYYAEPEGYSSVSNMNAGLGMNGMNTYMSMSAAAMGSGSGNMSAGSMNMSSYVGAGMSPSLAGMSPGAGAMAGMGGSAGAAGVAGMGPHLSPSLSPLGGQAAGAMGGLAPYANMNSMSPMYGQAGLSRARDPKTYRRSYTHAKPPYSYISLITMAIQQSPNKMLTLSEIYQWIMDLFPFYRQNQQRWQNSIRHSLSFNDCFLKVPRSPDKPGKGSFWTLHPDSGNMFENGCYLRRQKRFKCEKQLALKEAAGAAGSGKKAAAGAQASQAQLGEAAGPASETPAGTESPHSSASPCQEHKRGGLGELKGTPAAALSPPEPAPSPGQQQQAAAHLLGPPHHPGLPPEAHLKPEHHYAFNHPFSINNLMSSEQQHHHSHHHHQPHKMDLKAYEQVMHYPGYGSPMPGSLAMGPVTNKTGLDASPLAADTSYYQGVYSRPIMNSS

CCCCCCCC/C=C\CCCCCCCC(=O)OCCO
inactive: [1] | [2] | [3] | [4] | [5] | [6] | [7] | [8] | [9] | [10]

COC(=O)c1c(C)cc(O)c(C)c1O
inactive: [1] | [2] | [3] | [4] | [5] | [6] | [7] | [8] | [9] | [10]

CC(=O)Nc1ccc2c(c1)Cc1cc(NC(C)=O)ccc1-2
inactive: [1] | [2] | [3] | [4] | [5] | [6] | [7] | [8] | [9] | [10]

CC/C=C\CCOC(=O)CCCCC
inactive: [1] | [2] | [3] | [4] | [5] | [6] | [7] | [8] | [9] | [10]

CN1C(=O)N(C)C(O)C1O (stereo not given)
inactive: [1] | [2] | [3] | [4] | [5] | [6] | [7] | [8] | [9] | [10]

C=C[Si](C)(C)O[Si](C)(C)C=C
inactive: [1] | [2] | [3] | [4] | [5] | [6] | [7] | [8] | [9] | [10]

O=C(/C=C/C=C/c1ccc2c(c1)OCO2)N1CCCCC1
inactive: [1] | [2] | [4] | [5] | [6] | [7] | [8] | [9] | [10]
active: [3] 100 µM

C1CN(SSN2CCOCC2)CCO1
inactive: [1] | [2] | [3] | [4] | [5] | [6] | [7] | [8] | [9] | [10]

O=C1CCCC(=O)O1
inactive: [1] | [2] | [3] | [4] | [5] | [6] | [7] | [8] | [9] | [10]

C[Si](C)(CCCN)O[Si](C)(C)CCCN
inactive: [1] | [2] | [3] | [4] | [5] | [6] | [7] | [8] | [9] | [10]

C(=CC=Nc1ccccc1)C=CNc1ccccc1
inactive: [1] | [2] | [3] | [4] | [5] | [6] | [7] | [8] | [9] | [10]

Cc1ccc([N+](=O)[O-])cc1S(=O)(=O)O
active: [8] 153 µM
inactive: [1] | [2] | [3] | [4] | [5] | [6] | [7] | [9] | [10]

O=C(C(Cl)Cl)N1CCOC12CCCCC2
inactive: [1] | [2] | [4] | [5] | [6] | [7] | [8] | [9] | [10]
active: [3] 19.3 µM

Cc1ccc2c(c1)C(=O)c1ccccc1C2=O
inactive: [1] | [2] | [3] | [4] | [6] | [7] | [8] | [9] | [10]
active: [5] 12.2 µM

c1cc(N(CC2CO2)CC2CO2)ccc1OCC1CO1 (stereo not given)
inactive: [1] | [2] | [4] | [5] | [6] | [7] | [8] | [9]
active: [3] 38.7 µM | [10] 140 µM

O=C(O)c1ccccc1Nc1cccc(C(F)(F)F)c1
inactive: [2] | [3] | [4] | [5] | [6] | [7] | [8] | [9] | [10]
active: [1] 89.2 µM

COc1c2ccoc2cc2oc(=O)ccc12
inactive: [1] | [2] | [3] | [4] | [5] | [6] | [7] | [8] | [9] | [10]

OCCNCc1ccccc1
inactive: [1] | [2] | [3] | [4] | [5] | [6] | [7] | [8] | [9] | [10]

c1c[nH]cn1
inactive: [1] | [2] | [3] | [4] | [5] | [6] | [7] | [8] | [9] | [10]

O=C1CCC(=O)N1Cl
inactive: [1] | [2] | [3] | [4] | [5] | [6] | [7] | [8] | [9] | [10]

CCCCCC(C)O (stereo not given)
inactive: [1] | [2] | [3] | [4] | [5] | [6] | [7] | [8] | [9] | [10]

CCCCC/C=C\CCC=O
inactive: [1] | [2] | [3] | [4] | [5] | [6] | [7] | [8] | [9] | [10]

COC(=O)c1cc(Cl)ccc1[N+](=O)[O-]
inactive: [1] | [2] | [3] | [4] | [5] | [6] | [7] | [8] | [9] | [10]

C=CC(=O)OCC(Br)CBr (stereo not given)
inactive: [2] | [4] | [5] | [6] | [8] | [9] | [10]
active: [1] 72.9 µM | [3] 52.8 µM | [7] 131 µM

O=C(O)CCCCCCCCCC(=O)O
inactive: [1] | [2] | [3] | [4] | [6] | [7] | [8] | [9] | [10]
active: [5] 22 µM

c1ccc2c(c1)ccc1ncccc12
inactive: [1] | [2] | [3] | [4] | [5] | [6] | [7] | [8] | [9] | [10]

CC(C)C1=CC2=CC[C@@H]3[C@](C)(CCC[C@@]3(C)C(=O)O)[C@H]2CC1
inactive: [1] | [2] | [4] | [5] | [6] | [7] | [8] | [10]
active: [3] 60.3 µM | [9] 54.1 µM

COc1cc(NC(=O)CC(C)=O)c(OC)cc1Cl
inactive: [1] | [2] | [3] | [4] | [5] | [6] | [7] | [8] | [9] | [10]

C=C(C)c1cccc(C(C)(C)N=C=O)c1
inactive: [1] | [2] | [3] | [4] | [5] | [6] | [7] | [8] | [9] | [10]

Cn1c(=O)[nH]c2ncn(C)c2c1=O
inactive: [1] | [2] | [3] | [4] | [5] | [6] | [7] | [8] | [9] | [10]

COCCOCCOCCOCCOC
inactive: [1] | [2] | [3] | [4] | [5] | [6] | [7] | [8] | [9] | [10]

CCCCCCCCCCCCCCCC(=O)OCC
inactive: [1] | [2] | [3] | [4] | [5] | [6] | [7] | [8] | [9] | [10]

CCOC(=O)[C@H](C)O
inactive: [1] | [2] | [3] | [4] | [5] | [6] | [7] | [8] | [9] | [10]

C=C(C)CCO
inactive: [1] | [2] | [3] | [4] | [5] | [6] | [7] | [8] | [9] | [10]

CN(C)CCCN(C)C
inactive: [1] | [2] | [3] | [4] | [5] | [6] | [7] | [8] | [9] | [10]

NC(=O)c1ccccc1O
inactive: [1] | [2] | [3] | [4] | [5] | [6] | [7] | [8] | [9] | [10]

Nc1ccc(Cl)cc1Cl
inactive: [1] | [2] | [3] | [4] | [5] | [6] | [7] | [8] | [9] | [10]
